Rows were chosen to be rich in hits. Some 19% of all compounds tested hit in one or more screens of this group.
DT40 TDP1 CPT: qHTS for Inhibitors of human tyrosyl-DNA phosphodiesterase 1 (TDP1): qHTS in cells in presence of CPT; chicken DT40 Tdp1-/-;hTDP1 cells + 20 nM CPT, ATP luminescence, 48 h; Potency, µM (top dose mostly 46.2 µM), for the others: at the top dose activity change, negative = growth inhibition, hits mostly inhibitors; 12% of 420,000 active; AID 686979, 2013; further: potency means the concentration at half of the fitted maximal effect; on the % scale 0 is the no-effect control and ±100 the full control effect; nearly all actives have a fitted effect of over 55% in size
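Chicken DT40 Tdp1-/- cells stably complemented with human TDP1 were seeded at 400 cells/well in medium containing 20 nM camptothecin, exposed to pin-transferred compounds, and grown at 37 °C for at least 48 hr. Viability was read as ATP luminescence.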
SW480 rereplic: A quantitative high throughput screen for small molecules that induce DNA re-replication in SW480 colon adenocarcinoma cells; SW480 DNA re-replication, Hoechst DNA content imaging, 48 h; Potency, µM (series often up to 46.1 µM), inactives show at the top dose re-replication activation, usual class: activators; 1.8% of 340,000 active; further: potency means the concentration at half of the fitted maximal effect; % of control where 0% means no effect; nearly all actives have a fitted effect of over 55% in size
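Per well, 250 cells were exposed to pinned compound for 48 hr. Nuclear DNA was visualised with Hoechst (40 min, 37 C) and total object intensity recorded by fluorescence scanning.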
TDP1 cell noCPT: qHTS for Inhibitors of human tyrosyl-DNA phosphodiesterase 1 (TDP1): qHTS in cells in absence of CPT. DT40 Tdp1-/- hTDP1 cells, no CPT, ATP luminescence, 48 h. Potency, µM (titrated, usually from 46.2 µM), inactives show at the top dose activity change, negative = growth inhibition, hits mostly inhibitors. 15% of 420,000 active. AID 686978, 2013; further: potency means the concentration at half of the fitted maximal effect; on the % scale 0 is the no-effect control and ±100 the full control effect; nearly all actives have a fitted effect of over 55% in size
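No-CPT arm: Tdp1-/-;hTDP1 DT40 cells (400/well) plus compounds, incubated ≥48 hr at 37 °C. Readout CellTiter-Glo luminescence.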
BCR signal inh: qHTS Assay to Find Inhibitors of Chronic Active B-Cell Receptor Signaling. ABC-DLBCL IkBa-CBG/CBR reporter, luminescence ratio, 4 h. Potency, µM (top dose mostly 46.1 µM), for the others: at the highest dose activity change, negative = inhibition, actives largely listed as inhibitors. 0.05% of 340,000 active. AID 493014, 2011; active means well fitted inhibition curve with a large enough effect in the signal ratio, with a control signal flat, not every such curve was filed as active; inconclusive means small, poorly fitted or top-dose-only effect, or effect the other way, or a change in a side signal; the % refers to the signal ratio;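 further: potency means the concentration at half of the fitted maximal effect; plate controls were basal doxycycline-induced cells for no effect and cells given 10 µM MG132 for full effect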
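Cell line TMD8 (human ABC DLBCL), stably expressing tet-inducible CBG68-IkBa fusion and CBR; IMDM/0.5% FBS; cpd up to 46 uM; dox induction, 4 h, 37C/5% CO2; dual luminescence; green/red ratio; MG132 control.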
MCF10A rerep: A quantitative high throughput screen for small molecules that induce DNA re-replication in MCF 10a normal breast cells; MCF 10A DNA re-replication, Hoechst nuclear intensity, 48 h; 2.9% of 350,000 active; Potency, µM (highest dose often 46.1 µM), without a hit: top-dose activity, positive = re-replication, most hits filed as activators; AID 624296, 2012; further: potency means the concentration at half of the fitted maximal effect; % of control where 0% means no effect; nearly all actives have a fitted effect of over 50% in size
IL1B secr inh: qHTS for Inhibitors of Inflammasome Signaling: IL-1-beta AlphaLISA Primary Screen | THP-1 LPS/ATP IL-1B secretion, AlphaLISA, 16 h; active compounds read low | activity change, % at 57.5 µM | 4.7% of 360,000 active | AID 743279, 2014; in the data active means activity change below about -50%; inconclusive means mostly about -30% to -49%; further: on the % scale 0 is the no-effect control and ±100 the full control effect
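Secreted IL-1B measured by AlphaLISA bead assay after 16 h compound exposure of THP-1 cells; compounds (final up to 57.5 uM) added 1 h before LPS (250 ng/mL) and ATP (1.25 mM) stimulation; lower signal means less secretion.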
* = called active by the depositor. Unless noted, the call rests on the fitted dose curve; in most records, active means well fitted curve in the direction sought with a large enough effect; inconclusive means small, poorly fitted or top-dose-only effect, or another doubt; inactive means no such curve, though single readings can be large; an effect the other way counts as inactive or inconclusive.

`COc1ccc(NC(=O)Nc2cccs2)cc1Cl` gave DT40 TDP1 CPT inconclusive, SW480 rereplic 4.6%, TDP1 cell noCPT 23.1µM*, BCR signal inh -22.4%, MCF10A rerep 18.5% and IL1B secr inh -52.4*.
COc1ccccc1CNC(=O)C(C)Sc1ccc(C)cc1 (configuration not stated) was read as DT40 TDP1 CPT -3.2%, SW480 rereplic 0.9%, TDP1 cell noCPT 25.9µM*, BCR signal inh -2.4%, MCF10A rerep -13.4% and IL1B secr inh 0.0.
Screening CCc1nn(CC(=O)NCc2ccco2)c(=O)c2cc3c(OC)cccc3n12 returned DT40 TDP1 CPT -18.0% and TDP1 cell noCPT -3.1%.
For Cc1ccc2c(c1)[C@H]1[C@H](CO2)[C@H](c2ccccc2)[C@]2(C)C(=O)Nc3cc(F)ccc3C(=O)N12 the results were DT40 TDP1 CPT inconclusive, SW480 rereplic inconclusive, TDP1 cell noCPT inconclusive, BCR signal inh inconclusive, MCF10A rerep 5.8µM* and IL1B secr inh inconclusive.
CS(=O)(=O)N(CC(=O)NCCSCc1ccccc1Cl)c1ccc(F)cc1 was read as DT40 TDP1 CPT inconclusive, SW480 rereplic -0.5%, TDP1 cell noCPT inconclusive, BCR signal inh 0.7%, MCF10A rerep -5.1% and IL1B secr inh -11.3.
CCC1(C)N=C(c2ccc3c(c2)OCO3)CC(c2ccccc2O)N1 (configuration not stated) was read as DT40 TDP1 CPT 13µM*, SW480 rereplic 14.6µM*, TDP1 cell noCPT 13µM*, BCR signal inh inconclusive, MCF10A rerep 7.31µM* and IL1B secr inh 2.8.
For COCCN(C(=O)COC(=O)/C=C/c1nc2ccccc2s1)c1c(N)n(Cc2ccccc2)c(=O)[nH]c1=O the results were DT40 TDP1 CPT inconclusive, SW480 rereplic -319.6%, TDP1 cell noCPT inconclusive, BCR signal inh -4.6%, MCF10A rerep inconclusive and IL1B secr inh -95.6*.
`CCOC(=O)c1cc(OC(C)=O)c2ccc(OC)c(OC)c2c1` gave DT40 TDP1 CPT inconclusive, TDP1 cell noCPT 23.1µM* and IL1B secr inh 19.3.
Screening O=C(NCc1ccccc1)c1cnc(N2CCCCC2)c2ccccc12 returned DT40 TDP1 CPT 23.1µM* and TDP1 cell noCPT inconclusive.
COc1ccc(NC(=O)Nc2ccc3c(c2)CC(=O)N([C@H](C)CO)C[C@@H](C)[C@H](CN(C)C(=O)Nc2ccccc2)O3)cc1 was read as DT40 TDP1 CPT -16.4%, SW480 rereplic 1.2%, TDP1 cell noCPT -19.4%, BCR signal inh inconclusive, MCF10A rerep inconclusive and IL1B secr inh -2.2.
`COc1ccc(/C=C2\N=C3CCCCCN3C2=O)cc1OC` gave DT40 TDP1 CPT -10.4%, SW480 rereplic 3.4%, TDP1 cell noCPT -1.5%, BCR signal inh 10.5%, MCF10A rerep 0.9% and IL1B secr inh 27.4.
Screening COc1ccccc1/C=N/NC(=O)c1ccc(=O)n(C)c1 returned DT40 TDP1 CPT -1.1%, SW480 rereplic 0.4%, TDP1 cell noCPT -9.5%, BCR signal inh -8.6%, MCF10A rerep -2.2% and IL1B secr inh 13.8.
CCN(CCCn1c(=S)[nH]c2ccc(N3CCOCC3)cc2c1=O)c1ccccc1 was read as DT40 TDP1 CPT 11.6µM*, SW480 rereplic inconclusive, TDP1 cell noCPT 20.6µM*, BCR signal inh 0.3%, MCF10A rerep 18.4µM* and IL1B secr inh 10.9.
Screening COc1ccc(C(=O)N2CCCCC2c2cc(C(=O)NCc3ccccc3)no2)cc1 (configuration not stated) returned DT40 TDP1 CPT inconclusive, TDP1 cell noCPT -20.6% and IL1B secr inh -12.9.
`COc1ccc(-c2ccc(C(=O)NCc3ccco3)c3occc23)c(C)c1` gave DT40 TDP1 CPT inconclusive, TDP1 cell noCPT inconclusive and IL1B secr inh -53.2*.
Screening CCOC(=O)C(C)Oc1cccc2c(=O)n(CC(=O)NCc3ccc(F)cc3)ccc12 (configuration not stated) returned DT40 TDP1 CPT 0.82µM*, SW480 rereplic inconclusive, TDP1 cell noCPT 0.731µM*, BCR signal inh inconclusive, MCF10A rerep inconclusive and IL1B secr inh 84.2.
CN(Cc1cnc2nc(N)nc(N)c2n1)c1ccc(C(=O)NC(CCC(=O)O)C(=O)O)cc1C(F)(F)F (configuration not stated) was read as DT40 TDP1 CPT 0.0291µM*, SW480 rereplic 10.6%, TDP1 cell noCPT 0.184µM*, MCF10A rerep -0.4% and IL1B secr inh 0.0.
`CCCCC(=O)Nc1cccc(OCc2cc(=O)n3ccccc3n2)c1` gave DT40 TDP1 CPT 1.0% and TDP1 cell noCPT -20.4%.
Screening CCOc1ccc(NS(=O)(=O)c2c(C(=O)N3CCCCCC3)c(C)n(C)c2C)cc1 returned DT40 TDP1 CPT inconclusive, SW480 rereplic 7.6%, TDP1 cell noCPT inconclusive, BCR signal inh 8.9%, MCF10A rerep -2.0% and IL1B secr inh -3.4.
For CCOC(=O)c1ccc(-c2ccc(/C=C(\C#N)C(=O)Nc3c(C)cccc3Cl)o2)cc1 the results were DT40 TDP1 CPT -25.1% and TDP1 cell noCPT -20.6%.
Cc1nonc1N1CCN(Cc2cn[nH]c2-c2ccc3c(c2)OCO3)CC1 was read as DT40 TDP1 CPT 1.9%, SW480 rereplic -1.4%, TDP1 cell noCPT -4.8%, BCR signal inh -28.8%, MCF10A rerep -0.9% and IL1B secr inh -6.0.
Screening CN(C)c1ccc(-c2csc(C(O)c3cccc(Cl)c3)n2)cc1 (configuration not stated) returned DT40 TDP1 CPT 20.6µM*, TDP1 cell noCPT 20.6µM* and IL1B secr inh -7.5.
`COC(=O)COc1cccc2c(=O)n(CC(=O)NCc3ccc(F)cc3)ccc12` gave DT40 TDP1 CPT 1.03µM*, SW480 rereplic 5.8µM*, TDP1 cell noCPT 1.16µM*, BCR signal inh inconclusive, MCF10A rerep 10.3µM* and IL1B secr inh -12.8.

Bioassay records deposited in PubChem by National Center for Advancing Translational Sciences (NCATS).
